How the values were obtained:
[1] = target: T1, Aspartate--tRNA(Asp/Asn) ligase (Mycobacterium tuberculosis (strain ATCC 25618 / H37Rv)) (UniProt P9WFW3); experiment: Assay for Asp RNA synthetase-1 from Mycobacterium tuberculosis; assay type: functional; parameters: scale not given: direction of the effect not stated beside the values; settings: 30 µM; further: in the data most compounds retested in dose-response had high values
T1 sequence (whole entry): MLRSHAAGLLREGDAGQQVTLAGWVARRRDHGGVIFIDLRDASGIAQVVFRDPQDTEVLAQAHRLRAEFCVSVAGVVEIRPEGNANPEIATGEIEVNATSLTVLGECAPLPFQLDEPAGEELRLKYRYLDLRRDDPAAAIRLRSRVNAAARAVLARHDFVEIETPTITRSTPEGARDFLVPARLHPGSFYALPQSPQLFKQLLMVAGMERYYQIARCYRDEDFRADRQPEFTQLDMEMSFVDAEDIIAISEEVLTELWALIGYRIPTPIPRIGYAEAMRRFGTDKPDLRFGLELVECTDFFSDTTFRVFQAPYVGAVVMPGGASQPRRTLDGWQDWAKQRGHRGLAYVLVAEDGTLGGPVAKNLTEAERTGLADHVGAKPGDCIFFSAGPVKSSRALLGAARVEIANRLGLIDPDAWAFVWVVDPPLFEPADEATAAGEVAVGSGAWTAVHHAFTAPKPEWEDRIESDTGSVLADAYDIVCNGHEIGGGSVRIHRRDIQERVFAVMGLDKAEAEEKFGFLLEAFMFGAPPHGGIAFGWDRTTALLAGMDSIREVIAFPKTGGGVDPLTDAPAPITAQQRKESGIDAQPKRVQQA

[2] = target: Shiga toxin 2 (Escherichia coli O157:H7) (UniProt P09385+P09386); experiment: E. coli 0.157:H7 Shiga Toxin SOP - stx2 screening assay; assay type: functional; parameters: scale not given: direction of the effect not stated beside the values; settings: 30 µM

| SMILES | Percent Effect [1] | Percent Effect [2] |
| --- | --- | --- |
| Cc1ccc(F)c(-n2nnc(C(=O)O)c2-c2ccncc2)c1 | 6.35% | -7.89% |
| CN(Cc1nnc2n1CCC2)C(=O)NCCc1ccc2c(c1)OCO2 | 10.3% | 19.1% |
| COc1ccnc(N2CCN(C(=O)NCc3ccc(C)s3)CC2)n1 | -2.05% | 31.8% |
| Cc1cnn(CC2CCCN2C(=O)CCc2nc3ccccc3[nH]2)c1 (stereo not given) | -0.857% | -31.6% |
| COc1ccc(CN(C)CC2(O)CCN(C(=O)c3cccn3C)C2)cc1 (stereo not given) | 2.04% | -5.84% |
| CSCC[C@H](N)C(=O)NCc1cc2n(n1)CCCN(C(=O)C1CCC1)C2 | -3.26% | 2.24% |
| CCn1cc(CN2C[C@@H]3CCCN3C[C@@H]2CCSC)c(C)n1 | -0.662% | 5.06% |
| Cc1ccccc1Cc1cnc(NC(=O)C2CNC(=O)N2)s1 (stereo not given) | 6.1% | 3.51% |
| COc1ccc(CN2CCn3c(CNS(C)(=O)=O)nnc3C2)cc1 | 1.39% | -6.04% |
| CNc1cc(C)nc(C2CN(Cc3ccc(C)nc3)CCO2)c1 (stereo not given) | 0.61% | 3.79% |
| CC(Cn1ccnc1)NC(=O)NCCc1ccccn1 (stereo not given) | -8.15% | -8.89% |
| Cc1nc(C)n(C2CCCN(C(=O)c3ccc(F)cc3F)C2)n1 (stereo not given) | -6.88% | 1.49% |
| Cc1cc(C)c2nc(CN3CCCC(c4cc[nH]n4)C3)cc(O)c2c1 (stereo not given) | 4.05% | 0.0646% |
| CN(Cc1noc(C2CC2)n1)C1CCN(Cc2ccncc2)C1 (stereo not given) | -0.189% | -32.1% |
| O=S(=O)(NCC1CCN(c2cnccn2)CC1)c1c(F)cccc1F | -2.55% | 4.65% |
| O=C(CCO)N1CCOC2(CCCN(C(=O)c3ccco3)C2)C1 (stereo not given) | -4.34% | -15.2% |
| CC(=O)NC1CCCN(C(=O)NCc2cccnc2N(C)C)C1 (stereo not given) | -7.86% | -12.4% |
| CCCc1cc(=O)n(CC(N)=O)c(-n2nc(C)cc2C)n1 | 3.6% | -3.82% |
| Cn1cc(CN2C[C@@H]3COC[C@]3(COc3ccc(C#N)cn3)C2)cn1 | 3.33% | -7.69% |
| CCCN1CCCn2nc(CNC(=O)CCc3scnc3C)cc2C1 | -0.334% | 3.64% |
| Cn1nc(C2CCCN(C(=O)CO)C2)cc1O (stereo not given) | 3.92% | 10.4% |
| CCOCC(=O)NC1(c2cccc(Br)c2)CC1 | 1.26% | -5.68% |
| O=C1[C@H]2CC[C@H](CN(C3CSCCSC3)C2)N1Cc1cscn1 | 2.92% | -34.4% |
| Cc1cc(C)n2cc(CN3CCCC3Cn3nc(C)nc3C)nc2n1 (stereo not given) | -2.84% | 5.36% |
| CCCN(CCO)C(=O)C1CCC(=O)N(CCc2ccc(Cl)cc2)C1 (stereo not given) | -4.04% | 18% |

| SMILES | Percent Effect [1] | Percent Effect [2] |
| --- | --- | --- |
| O=c1[nH]c2c(c(=O)n1C1CCCCC1)CCC2Nc1ccccc1Cl (stereo not given) | 4.33% | -5.14% |
| Cc1cc(C)n(CCCNC(=O)[C@@H](C)NC(=O)OC(C)(C)C)n1 | 2.46% | 12.1% |
| CC(C)S(=O)(=O)NCC1CCCN(C(=O)c2ccc3c(c2)OCCO3)C1 (stereo not given) | 6.79% | -18.1% |
| CC(C)C(=O)NCCNc1nccc(-c2cc(C(=O)O)ccn2)n1 | 0.977% | -4.31% |
| CCS(=O)(=O)N1CC[C@]2(C[C@@H](OCC3CC3)CO2)C1 | -1.4% | 11% |
| CN(C)CCO[C@@H]1CC[C@H]2[C@H]1OCCN2C(=O)COc1ccccc1 | 1.51% | -12.1% |
| CC(C)(C)c1nc(CN2CCCC2Cn2cccn2)no1 (stereo not given) | -2.09% | -50.8% |
| O=C(NCc1ccco1)[C@@]12CCO[C@@H]1CCN(CCN1CCCC1)C2 | 1.05% | -24.8% |
| CCOCCCn1c(NC(=O)c2scnc2C)nc2ccccc21 | -5.62% | -30.2% |
| O=C(c1ccc(C2CCCO2)s1)N1CCN(c2ccccc2F)CC1 (stereo not given) | 1.1% | -30.2% |
| Cc1ncc(CNC2CCCN(Cc3noc(C4CC4)n3)C2)s1 (stereo not given) | -4.12% | 28.2% |
| NC(=O)C1CCC(NC(=O)COc2ccc(Cl)c(Cl)c2)CC1 (stereo not given) | 3.91% | -29.1% |
| CN(C)c1cc(C(=O)N2CCN(c3cnccn3)CC2)ccn1 | -1.5% | 3.8% |
| Cn1ccnc1-c1ccccc1C(=O)N1CCc2c(nc(N)[nH]c2=O)C1 | 2.08% | -35.7% |
| COc1ccc(NC(=O)c2ccc[nH]2)c(N2CCN(C(C)=O)CC2)n1 | 1.11% | 0.954% |
| CCc1c(C)nc2cc(C3CCN(Cc4ccccc4F)C3)nn2c1O (stereo not given) | 4.45% | -125% |
| CC(C)CN1C[C@H]2CCN(Cc3cccnc3)CC[C@H]2S1(=O)=O | -4.32% | 4.22% |
| c1cnn(CC2CN(c3ncnc4ccsc34)CCO2)c1 (stereo not given) | 1.65% | -10.2% |
| CCn1ncc(Br)c1CN(C)S(=O)(=O)c1ccc(C)cc1 | 0.0735% | -7.09% |
| Cc1cccnc1NC(=O)C(C)Cn1nc(C(F)(F)F)cc1C (stereo not given) | -2.9% | -1.69% |
| COC[C@@H]1CC[C@H]2[C@H](CCN2S(=O)(=O)c2ccc(OC)cc2)O1 | -2.58% | 1.36% |
| COc1ccc(Nc2nc3c(C)nn(C)c3c(=O)n2C)c(OC)c1 | 6.63% | -34.2% |
| CN1CCC(NC(=O)NCc2csc(Br)c2)CC1 | 6.12% | 6.77% |
| CC(NC(=O)NCCN1CCCCCC1=O)c1nncn1C (stereo not given) | -7.63% | -18.6% |
| CCc1ncc2c(n1)CN(Cc1nnc(C)o1)CC2 | -4.37% | -16.2% |
